Compound activity as filed in PubChem BioAssay.
Sampled rows, rich in hits. Any-hit rate of the full collection: about 19%.
Pf growth 48h: P. falciparum growth inhibition at 48 hours (one generation); Potency, µM (doses to about 28.7 µM), hits mostly inhibitors; P. falciparum luciferase growth in erythrocytes, 48 h; 5.9% of 310,000 active
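Parasite viability was followed by luminescence of a genomically integrated firefly luciferase. Cultures held 0.1% parasitemia at 2% hematocrit (final), incubated under 5% CO2 at 37 C.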
SARS PLpro yeast: inhibitors of SARS-CoV papain-like protease in yeast. Potency, µM (highest dose often 32.9 µM), hits mostly activators. S. cerevisiae expressing SARS-CoV PLpro, growth rescue. AID 485353. 0.19% of 330,000 active; calls by dose curve; further: nearly all actives have a fitted effect of over 55% in size
AMA1 RON2 block: AMA1-RON2 (P. falciparum) interaction inhibition; AlphaScreen AMA1-biotinylated RON2 peptide binding; Potency, µM (titrated, usually from 58.2 µM), most hits filed as inhibitors; AID 720542; 0.2% of 360,000 active; further: nearly all actives have a fitted effect of over 45% in size
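AMA1 (3D7) with his tag at 25 nM final met compounds first, then biotinylated RON2 peptide at 25 nM; detection used donor plus acceptor beads, 10 µg/mL apiece, read by AlphaScreen after 30 min at room temperature.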
Pf growth 96h: P. falciparum growth inhibition at 96 hours | P. falciparum luciferase reporter growth, 96 h | Potency, µM (highest dose often 28.7 µM), hits mostly inhibitors | 6.9% of 320,000 active | AID 504834
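Parasite growth measured via integrated firefly luciferase reporter in P. falciparum. Infected erythrocytes at 2% hematocrit, 0.05% parasitemia final were treated 96 hours at 37 C under 5% CO2, and luminescence was read.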
Shiga inhibitor: Shiga toxin inhibition. Vero cells, Shiga toxin protein synthesis inhibition reporter. inhibition, % at 38.7 µM. 9.2% of 290,000 active; in the data active means inhibition mostly above about 28%, no sharp cut-off; inactive means mostly below about 43%
Cycloheximide cs: counter-screen hit for Shiga toxin inhibitors, cycloheximide. cell reporter, cycloheximide protein synthesis inhibition counterscreen. max response, %. 12% of 300,000 active. AID 2314; in the data active means max response mostly above about 13%, no sharp cut-off; inactive means mostly below about 14%; further: read at 38.3 µM for the half of the compounds with a filed dose
Numbers stand for hits; [ ] = remark or other dose. Unless noted, the call rests on the fitted dose curve; in most records, active means well fitted curve in the direction sought with a large enough effect; inconclusive means small, poorly fitted or top-dose-only effect, or another doubt; inactive means no such curve, though single readings can be large; an effect the other way counts as inactive or inconclusive.

Results for Cc1ccc(S(=O)(=O)N2C[C@H]3n4c(=O)ccc(=O)n4C[C@H](OC(=O)NCc4ccco4)[C@@]3(O)C2)cc1 ?
AMA1 RON2 block: inactive

What do the screens show for `CCN(CC)S(=O)(=O)c1cccc(NC(=O)c2ccccc2Br)c1`?
Pf growth 48h: 10.4µM; SARS PLpro yeast: inactive; AMA1 RON2 block: inactive; Pf growth 96h: inconclusive; Shiga inhibitor: inactive; Cycloheximide cs: inactive

Results for O=C(c1ncc[nH]1)c1ccccc1C(=O)N1CCOCC1 ?
Pf growth 48h: inactive; SARS PLpro yeast: inactive; AMA1 RON2 block: inactive; Pf growth 96h: inactive; Shiga inhibitor: inactive; Cycloheximide cs: inactive

How did Cc1sc2c(c1C)CN(C1CC(C)(C)NC(C)(C)C1)CN2C(=O)c1ccco1 do in these assays?
Pf growth 48h: inconclusive; SARS PLpro yeast: inactive; Pf growth 96h: inactive; Shiga inhibitor: 44.0; Cycloheximide cs: 22.8

What do the screens show for `COc1ccc(CC(=O)Oc2ccccc2Cl)cc1S(=O)(=O)N1CCOCC1`?
Pf growth 48h: inactive; SARS PLpro yeast: inactive; AMA1 RON2 block: inactive; Pf growth 96h: inactive

Results for C=CCn1c(SCC(=O)NC2CCS(=O)(=O)C2)nnc1-c1ccncc1 (centres undefined) ?
Pf growth 48h: 2.6µM; SARS PLpro yeast: inactive; AMA1 RON2 block: inactive; Pf growth 96h: inactive; Shiga inhibitor: inactive; Cycloheximide cs: inactive

Results for CCCn1c(NC(=O)CN2C(=O)NC3(CCCC3)C2=O)nc2ccccc21 ?
Pf growth 48h: inactive; SARS PLpro yeast: inactive; AMA1 RON2 block: inactive; Pf growth 96h: inactive

Results for Cn1c(SCC(=O)c2ccc3c(c2)OCCO3)nnc1C(F)(F)F ?
Pf growth 48h: inactive; SARS PLpro yeast: inactive; AMA1 RON2 block: inactive; Pf growth 96h: inactive; Shiga inhibitor: inactive; Cycloheximide cs: 21.6

Results for COc1ccc(Cn2cc(F)c(=O)n(CCC(C)C)c2=O)cc1[N+](=O)[O-] ?
Pf growth 48h: inactive; SARS PLpro yeast: inactive; AMA1 RON2 block: inactive; Pf growth 96h: inconclusive; Shiga inhibitor: inactive; Cycloheximide cs: inactive

How did Cn1c(-c2ccccc2)c[n+]2c1-c1ccccc1C2 do in these assays?
Pf growth 48h: 0.59µM; SARS PLpro yeast: inactive; AMA1 RON2 block: inactive; Pf growth 96h: inconclusive; Shiga inhibitor: inactive; Cycloheximide cs: inactive

How did FC(F)(F)c1cccc(N2CCC(N=CN3CCCCCC3)=N2)c1 do in these assays?
Pf growth 48h: inconclusive; SARS PLpro yeast: inactive; AMA1 RON2 block: inconclusive; Pf growth 96h: inconclusive; Shiga inhibitor: 49; Cycloheximide cs: 39

Results for CCOc1ccccc1N1CCN(Cc2cccc(OC)c2O)CC1 ?
Pf growth 48h: 3.29µM; SARS PLpro yeast: inactive; AMA1 RON2 block: inactive; Shiga inhibitor: inactive; Cycloheximide cs: inactive

What do the screens show for `CN(C)c1ccc(-c2nc3cc(N)ccc3o2)cc1`?
Pf growth 48h: inactive; SARS PLpro yeast: inactive; AMA1 RON2 block: inactive; Pf growth 96h: inactive; Shiga inhibitor: inactive; Cycloheximide cs: 14

How did CCc1ccccc1NC(=O)NCc1cccnc1 do in these assays?
Pf growth 48h: inactive; SARS PLpro yeast: inactive; AMA1 RON2 block: inactive; Pf growth 96h: inactive; Shiga inhibitor: inactive; Cycloheximide cs: inactive

What do the screens show for `c1ccc2c(N3CCCCC3)nc(N3CCCC3)nc2c1`?
Pf growth 48h: 13µM; SARS PLpro yeast: inconclusive; AMA1 RON2 block: inactive; Pf growth 96h: 4.7µM; Shiga inhibitor: inactive; Cycloheximide cs: inactive

Results for Cc1cccc2c(C(=O)n3cccn3)cc(-c3ccccc3Cl)nc12 ?
Pf growth 48h: inactive; SARS PLpro yeast: inactive; AMA1 RON2 block: inactive; Pf growth 96h: inactive; Shiga inhibitor: inactive; Cycloheximide cs: inactive

Results for NC(=O)c1c(NC(=O)c2cccnc2)sc2c1CCCC2 ?
Pf growth 48h: inactive; SARS PLpro yeast: inactive; AMA1 RON2 block: inactive; Pf growth 96h: inconclusive; Shiga inhibitor: 72.6; Cycloheximide cs: inactive

How did COc1ccccc1N(C)C(=O)c1cc(S(=O)(=O)N2CCCC2)cn1C do in these assays?
Pf growth 48h: inactive; SARS PLpro yeast: inactive; AMA1 RON2 block: inactive; Pf growth 96h: inactive; Shiga inhibitor: inactive; Cycloheximide cs: inactive

Results for Cc1[nH]n(-c2ccccc2)c(=O)c1Sc1ccc(Cl)cc1 ?
Pf growth 48h: inactive; SARS PLpro yeast: inactive; AMA1 RON2 block: inactive; Pf growth 96h: inconclusive; Shiga inhibitor: inactive; Cycloheximide cs: inactive

How did CC(=O)NC12CC3CC(C1)CC(C(=O)NCc1ccc(C)cc1)(C3)C2 do in these assays?
Pf growth 48h: inactive; SARS PLpro yeast: inactive; AMA1 RON2 block: inactive; Pf growth 96h: inactive; Shiga inhibitor: inactive; Cycloheximide cs: inactive

Results for COc1cccc(C2=NO[C@@H]3C(=O)N(Cc4ccccc4)C(=O)[C@H]23)c1OC ?
Pf growth 48h: inactive; SARS PLpro yeast: inactive; AMA1 RON2 block: inactive; Pf growth 96h: inactive; Shiga inhibitor: inactive; Cycloheximide cs: inactive

How did Cc1cc(C)n2nc(CNS(=O)(=O)c3ccc([N+](=O)[O-])cc3)nc2n1 do in these assays?
Pf growth 48h: inactive; SARS PLpro yeast: inactive; AMA1 RON2 block: inactive; Pf growth 96h: inconclusive; Shiga inhibitor: inactive; Cycloheximide cs: inactive

What do the screens show for `Cc1cc(C)n(-c2nc(NCc3cccnc3)c3c4c(sc3n2)COC(C)(C)C4)n1`?
SARS PLpro yeast: inactive; AMA1 RON2 block: inactive; Shiga inhibitor: inactive; Cycloheximide cs: 22

How did O=C(NCCCN1CCN(CCCNC(=O)c2cccc(Cl)c2)CC1)c1cccc(Cl)c1 do in these assays?
Pf growth 48h: inconclusive; SARS PLpro yeast: inactive; AMA1 RON2 block: inactive; Pf growth 96h: 12µM; Shiga inhibitor: inactive; Cycloheximide cs: inactive

How did COc1ccc2nc(SCC(=O)Nc3ccc4[nH]c(=O)[nH]c4c3)[nH]c2c1 do in these assays?
Pf growth 48h: inactive; SARS PLpro yeast: inactive; AMA1 RON2 block: inactive; Pf growth 96h: inactive

How did CCCOc1cccn2c(N(C=O)Cc3ccc(OC)cc3)c(CC)nc12 do in these assays?
AMA1 RON2 block: inactive

How did CC(O)[C@H]1CNC(=O)C(=O)N1CC1(c2ccccc2)CC1 (some centres undefined) do in these assays?
Pf growth 48h: inactive; SARS PLpro yeast: inactive; AMA1 RON2 block: inactive; Pf growth 96h: inactive; Shiga inhibitor: inactive; Cycloheximide cs: inactive

Results for Cc1c(Cl)c([N+](=O)[O-])nn1Cc1ccc(C(=O)NN)o1 ?
Pf growth 48h: inactive; SARS PLpro yeast: inactive; AMA1 RON2 block: inactive; Pf growth 96h: inactive; Shiga inhibitor: inactive; Cycloheximide cs: inactive

Results for COC(=O)Cc1ccc(NC(=O)c2ccc(Br)o2)cc1 ?
Pf growth 48h: inactive; SARS PLpro yeast: inactive; AMA1 RON2 block: inactive; Pf growth 96h: inactive; Shiga inhibitor: 71; Cycloheximide cs: 35
